Rab9 promoter act – activators of Rab9 promoter; Huh7 Rab9 promoter-luciferase reporter, luminescence, 24 h; actives 2.8% (n = 320,000); Potency, µM (titrated, usually from 9.22 µM), inactives show top-dose activation, negative = inhibition, hits mostly activators; AID 485297; further: % of control where 0% means no effect; nearly all actives have a fitted effect of over 60% in size
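Huh7 cells stably carrying Rab9 promoter–luciferase reporter, plated 1500 cells/well, compound added after 2 h and incubated 24 h at 37 °C; luciferase luminescence then read after 10 min with detection reagent.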
Luc counter – Kinase-Glo luciferase inhibition (counter-screen); Kinase-Glo luciferase, ATP luminescence, 8 min; Potency, µM (titrated, usually from 38.3 µM), for inactives: top-dose activity change, negative = inhibition, usual class: inhibitors; actives 0.28% (n = 200,000); further: on the % scale 0 is the no-effect control and ±100 the full control effect; nearly all actives have a fitted effect of over 60% in size
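Compound is pinned into ATP-containing buffer (10 uM ATP, imidazole pH 7.2, 7 mM MgCl2). Kinase-Glo luciferase reagent is then added. Light output is recorded following an 8-min room-temperature incubation.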
SMN2 splice up – SMN2 splice variant enhancement; HEK293 SMN2-luciferase splicing reporter, luminescence, 30-36 h; Potency, µM (doses to about 46.1 µM), for inactives: top-dose activity change, positive = activation, usual class: activators; actives 2.8% (n = 210,000); further: % of control where 0% means no effect; nearly all actives have a fitted effect of over 55% in size
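HEK293 cells carry an SMN2 […]–luciferase reporter in which exon 7 inclusion puts luciferase in frame. Cells were plated 10-12 h before compound addition, then incubated 30-36 h at 37C. ONE-Glo luminescence was read; sodium butyrate at 4.5 mM final served as control.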
FLuc counter – counter-screen for miR-21 project: firefly luciferase inhibitors or activators; AID 588342; actives 6.9% (n = 360,000); Potency, µM (top dose mostly 57.5 µM), without a hit: at the highest dose activity change, negative = inhibition, usual class: inhibitors; purified FLuc, Km substrates, luminescence inhibition;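 further: plate controls were vehicle for no effect and reference inhibitor for full effect; nearly all actives have a fitted effect of over 55% in size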
Target sequence (P08659 whole entry, looked up): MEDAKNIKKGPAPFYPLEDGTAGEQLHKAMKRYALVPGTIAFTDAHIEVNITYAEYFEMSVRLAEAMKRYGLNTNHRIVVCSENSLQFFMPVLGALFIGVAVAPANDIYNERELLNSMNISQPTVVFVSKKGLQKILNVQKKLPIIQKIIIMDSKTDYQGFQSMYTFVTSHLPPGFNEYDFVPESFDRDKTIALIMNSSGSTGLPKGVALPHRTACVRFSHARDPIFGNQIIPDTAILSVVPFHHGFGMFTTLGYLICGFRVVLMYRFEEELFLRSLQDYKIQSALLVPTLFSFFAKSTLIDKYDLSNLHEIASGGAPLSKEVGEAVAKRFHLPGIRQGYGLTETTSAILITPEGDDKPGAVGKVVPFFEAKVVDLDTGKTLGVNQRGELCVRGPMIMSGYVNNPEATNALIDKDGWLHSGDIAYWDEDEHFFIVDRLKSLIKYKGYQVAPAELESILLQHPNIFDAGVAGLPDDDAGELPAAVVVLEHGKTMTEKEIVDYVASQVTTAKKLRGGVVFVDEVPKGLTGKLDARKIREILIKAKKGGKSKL
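Purified P. pyralis luciferase, 10 nM final, with Km-level 10 uM D-luciferin and 10 uM ATP in 50 mM Tris acetate pH 7.5, 10 mM Mg acetate, 0.01% Tween-20, 0.05% BSA; 6-point qHTS titration about 60 µM downward; luminescence read.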
NPC1 promoter act – activators of NPC1 promoter | Huh7 NPC1 promoter luciferase reporter, 24 h | Potency, µM (series often up to 9.22 µM), for the others: at the highest dose activation, usual class: activators | actives 2.4% (n = 320,000); further: % of control where 0% means no effect; nearly all actives have a fitted effect of over 60% in size
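Stable NPC1-promoter luciferase Huh7 line; cpd (DMSO) 24 h, 37 °C, 5% CO2; Amplite luciferase reagent 10 min RT; luminescence readout. qHTS format.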
* hit, by the source's call; ? = inconclusive; . = no result given; [ ] = remark or other dose. Most compounds without a hit are left out; they make up all but 7.3% or so of the library. The call rests on the fitted dose curve; in most records, active means well fitted curve in the direction sought with a large enough effect; inconclusive means small, poorly fitted or top-dose-only effect, or another doubt; inactive means no such curve, though single readings can be large; an effect the other way counts as inactive or inconclusive. Potency means the concentration at half of the fitted maximal effect.

SMILES | Rab9 promoter act | Luc counter | SMN2 splice up | FLuc counter | NPC1 promoter act
CC(C)C(=O)N/N=C/c1ccc(OCc2ccccc2)cc1 | 1% | -1% | -6% | -14% | 2%
CC(=O)c1ccc(OCc2cc(C(=O)N(C)Cc3ccccn3)no2)cc1 | ? | . | . | 15µM* | ?
O=C(Nc1nc2ccccc2s1)c1ccc(F)cc1 | 0.32µM* | -10% | . | 1.1µM* | 0.71µM*
O=C(NCCCNC(=O)c1ccco1)c1ccc(Cl)cc1 | -3% | . | . | -13% | 1%
CC(C)(C)c1ccc(OCC(=O)N2CCCCCC2)c(Br)c1 | ? | 0% | 13µM* | 15µM* | ?
CCNC(=O)COc1ccc(OCc2ccccc2)cc1 | 18% | -4% | 10% | ? | 10%
Cc1c(C(=O)N(C)C)sc2c1c(=O)n(-c1ccc(Cl)c(Cl)c1)c(=O)n2CC(=O)Nc1cccc(C(F)(F)F)c1 | . | . | . | 0% | .
O=C(CCCN1C(=O)/C(=C/c2ccccc2)SC1=S)Nc1ccc(C(=O)O)c(O)c1 | 3% | . | . | 12µM* | -3%
Cc1nn(-c2nc3ccccc3[nH]2)c(N)c1-c1ccccc1 | 0.63µM* | -11% | 2µM* | 1.9µM* | 1.6µM*
Cc1ccc(NC2=CC(c3ccccc3F)N(c3ccc(C)cc3)C2=O)cc1 (centres undefined) | . | . | 18% | 1% | .
CSc1ccc(/C=N/NC(=O)c2ccccc2Cl)cc1 | ? | 0% | 30% | 15µM* | 11%
CCc1ccccc1N(CC)C(=O)c1c(C)oc2ncn(C)c(=O)c12 | . | . | . | -6% | .
CCN(CC)CC(=O)Nc1ccc2c(c1)Nc1ccccc1CC2 | ? | 0% | -2% | 12µM* | 18%
Cc1csc(NC(=O)COc2ccc3c(c2)CCC3)n1 | 3.5µM* | . | . | 12µM* | ?
Fc1cccc(Nc2ncnc3c2cnn3-c2ccccc2)c1 | ? | . | . | 17µM* | ?
COC(=O)c1ccccc1NC(=O)c1sc2nc(C)cc(C)c2c1NC(=O)c1ccccc1Cl | . | . | 11% | 1% | .
COc1ccc(/C=C2\C(=O)ON=C2c2cccc([N+](=O)[O-])c2)cc1 | -3% | -5% | 9% | 24µM* | -4%
CSc1ccc(/C=N/NC(=O)c2cccs2)cc1 | 1.8µM* | . | . | 1.7µM* | 2.2µM*
C=C(C)Cn1c(=O)c2c(nc3n2CCN3c2ccc(CC)cc2)n(C)c1=O | . | . | . | -4% | .
CCOc1ccc(CC(=O)NCc2ccc3c(c2)CCN3C(C)=O)cc1OCC | . | . | . | -8% | .
CC(=O)N1CCCc2cc(S(=O)(=O)NCc3ccccc3Cl)ccc21 | . | . | . | -2% | .
c1ccc(C2=NN(c3ccccc3)CC2)cc1 | 3.5µM* | . | . | 3.4µM* | 2.8µM*
COCCNC(=O)c1ccc2c3n(nc2c1)-c1ccc(Cl)cc1CO3 | 3.5µM* | . | . | 8.5µM* | 1.4µM*
CC(C)=CC(=O)Nc1nnc(C(C)C)s1 | 2.5µM* | 4% | 11µM* | 12µM* | 3.2µM*
CCOc1ccccc1CNc1nc2nc(C)c(CC(=O)OC)c(=O)n2[nH]1 | . | . | 4% | -18% | .
SMILES | Rab9 promoter act | Luc counter | SMN2 splice up | FLuc counter | NPC1 promoter act
Cc1oc2ccc(O)cc2c1C(=O)OC(C)C | 1% | -4% | -12% | 15µM* | -2%
O=C(CCN1CCCCC1)c1csc2ccccc12 | . | 0%[7.66 µM] | 4%[9.22 µM] | . | .
COc1ccc(OCC(=O)Nc2nc3ccc(NC(C)=O)cc3s2)cc1 | 19% | 3% | 9% | -15% | 7%
CC1=C(C(=O)Nc2ccc(C)cc2C)C(c2ccc([N+](=O)[O-])cc2)n2ncc(C(=O)Nc3ccc(F)cc3)c2N1 (centres undefined) | . | . | . | 0% | .
Cc1ccc(-c2nc3cccnc3s2)cc1NS(=O)(=O)c1ccc2c(c1)OCCO2 | -3% | 1% | ? | -13% | 8%
O=CC(O)C(O)C(O)C(O)CO (centres undefined) | . | 5%[39.9 µM] | . | . | .
CCc1ccc(C2CC(=O)Nc3cc4c(cc32)OCO4)cc1 (centres undefined) | . | . | -23% | -10% | .
CC(=O)Nc1nonc1-c1nnc(SCc2ccc(F)cc2)n1C | . | . | . | 2% | .
Cc1ccc(NC(=O)Cc2nc(CSc3nnc(-c4ccc5c(c4)OCO5)o3)cs2)cc1 | ? | 0% | 1% | 8.5µM* | ?
O=S(=O)(Nc1ccc2nc(C(F)(F)F)[nH]c2c1)c1ccccc1 | -8% | 2% | -45% | 4% | 2%
CCOC(=O)c1ccc(NC(=O)c2cn3c4c(ccc(Cl)c4c2=O)OC(C)C3)cc1 (centres undefined) | . | . | . | 0% | .
Cc1ccccc1Nc1c(-c2ccc(N3CCOCC3)cc2)nc2cnccn12 | ? | . | . | 1.5µM* | ?
Cc1cc(NC(=O)/C=C/c2ccccc2Cl)n(-c2nc3ccccc3[nH]2)n1 | 2µM* | -8% | 11µM* | 1.3µM* | ?
CCN(CC)c1ccc(C=C2C(=O)OC(c3ccccc3)OC2=O)cc1 (centres undefined) | -1% | -1% | -3% | 12µM* | -2%
COc1ccc2oc(=O)c(-c3nc4ccc(C)cc4[nH]3)cc2c1 | . | . | . | -3% | .
COc1ccccc1-c1cnn2c(NCc3ccccc3)cc(C)nc12 | 24% | . | . | 17µM* | 16%
C/C(=N\Nc1ccc(C(=O)O)cc1)c1ccc(-n2ccnc2)cc1 | 4µM* | 5% | 20µM* | 12µM* | 2.5µM*
O=C(/C=C/c1ccco1)Nc1ccc(F)cc1 | 4µM* | . | . | 13µM* | 4µM*
O=C(NCCn1cc(SCc2ccccc2F)c2ccccc21)c1cccs1 | . | . | -42% | -7% | .
CC1=C(C(=O)OC2CCCC2)C(c2ccccc2C(F)(F)F)CC(=O)N1 (centres undefined) | . | . | -1% | -1% | .
COc1ccccc1/C=N/Nc1cc(C)nc2ccc(C)cc12 | 11% | . | . | -12% | 16%
Cc1ccccc1S(=O)(=O)c1cc2ccccc2nc1N | 1% | -1% | -10% | 4% | -1%
Cc1ccc(NC(=O)C(=O)NCC(c2cccnc2)N2CCc3ccccc32)cc1Cl (centres undefined) | . | . | . | -5% | .
O=C(/C=C\Nc1ccc2c(c1)OCO2)c1cccs1 | 0.56µM* | 13µM* | . | 0.12µM* | 1.4µM*
COCCN(CCOC)C(=O)c1ccc(Cc2nc3ccccc3[nH]2)cc1 | . | 2% | . | . | .
SMILES | Rab9 promoter act | Luc counter | SMN2 splice up | FLuc counter | NPC1 promoter act
CCC(=O)Nc1c(-c2ccc3ccccc3c2)nc2ccccn12 | ? | . | . | 3.8µM* | 17%
CCOc1ccccc1-n1ccnc(NCc2ccc(F)cc2)c1=O | . | . | . | 2% | .
Cc1c(NC(=O)c2ccccc2N)cccc1C(=O)O | 1.8µM* | . | . | 9.5µM* | 1.3µM*
CCN(CC)S(=O)(=O)c1cccc(C(=O)Nc2ccc3c(c2)OCO3)c1 | ? | -5% | ? | 15µM* | ?
O=C(c1ccc(-c2nc3ccccc3s2)s1)N1CCOCC1 | ? | ? | . | 0.38µM* | 0.089µM*
COc1ccc(-c2noc(-c3ccccc3-c3ccccc3)n2)cc1 | -7% | 0% | -9% | ? | 0%
